Rows were chosen to be rich in hits. Some 7.8% of all compounds tested hit in one or more screens of this group.
sEH act = soluble epoxide hydrolase activators, primary screen, biochemical, human sEH | purified human sEH enzymatic activity, activator screen | 91,000 tested, 0.04% active | AID 717, 2007 | activation, % at 2 µM; in the data active = activation above about 37%
Target sequence (P34913 whole entry, looked up): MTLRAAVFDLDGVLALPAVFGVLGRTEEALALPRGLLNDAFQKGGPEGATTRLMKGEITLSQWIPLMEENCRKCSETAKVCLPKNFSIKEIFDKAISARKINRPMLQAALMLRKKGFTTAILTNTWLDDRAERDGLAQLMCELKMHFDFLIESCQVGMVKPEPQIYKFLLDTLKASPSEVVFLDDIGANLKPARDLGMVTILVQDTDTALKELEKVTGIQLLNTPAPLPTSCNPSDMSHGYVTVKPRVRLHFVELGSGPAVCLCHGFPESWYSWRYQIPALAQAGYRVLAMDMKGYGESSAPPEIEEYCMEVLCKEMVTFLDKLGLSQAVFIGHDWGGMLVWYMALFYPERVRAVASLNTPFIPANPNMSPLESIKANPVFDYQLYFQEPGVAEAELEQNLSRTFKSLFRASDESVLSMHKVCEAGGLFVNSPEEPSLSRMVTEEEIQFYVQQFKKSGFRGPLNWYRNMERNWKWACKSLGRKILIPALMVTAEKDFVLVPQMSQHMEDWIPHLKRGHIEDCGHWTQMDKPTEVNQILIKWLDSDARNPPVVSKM
Cav3 T inh = Cav3.2 calcium influx blockers – cell-based, Fluo-4 calcium fluorescence, FDSS, MLSMR library, primary screen; Cav3.2-expressing cells; stronger effect = lower value; AID 449739, 2010; 100,000 tested, 4% active; B-score at 10 µM; Voltage-dependent T-type calcium channel subunit alpha-1H (Homo sapiens), O95180;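 active = single-dose well whose peak fluorescence ratio is a statistical outlier from its plate by either plate-standardised score or position-corrected B-score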
PostGolgi ctrl = growth inhibition of yeast control strain, primary screen, counter-screen for post-Golgi transport modulator project | inhibition, % at 10 µM | efflux-deficient yeast background strain, growth absorbance A615, 16 h | AID 738, 2007 | 98,000 tested, 5% active
sEH inh = soluble epoxide hydrolase inhibitors, primary screen, biochemical, human sEH. inhibition, % at 2 µM. 91,000 tested, 0.34% active. Bifunctional epoxide hydrolase 2 (Homo sapiens), P34913. recombinant human sEH enzymatic activity assay; in the data active = inhibition above about 80%
PostGolgi yeast = phenotypic screen on post-Golgi transport, primary screen | inhibition, % at 10 µM | 98,000 tested, 0.9% active | post-Golgi transport phenotypic cell assay | AID 739, 2007;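 also: yeast cells grown in 1536-well plates; yeast grown about 18 h at 30C before absorbance read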
Large screens that a line does not name were inactive. Rule as the data show it, unless noted: active = inhibition above about 30%; inactive = the rest.

COc1ccc(CCNc2nc(N3CCOCC3)nc(N3CCOCC3)n2)cc1OC	none
O=c1c2ccccc2sc2nc(C3CCCCC3)n(Cc3ccco3)c(=O)c12	PostGolgi ctrl 50, PostGolgi yeast 47 (no result: sEH act, Cav3 T inh, sEH inh)
CCc1ccc(C2=NN(S(C)(=O)=O)C(c3cccs3)C2)cc1 (stereo not given)	none
CCCCn1c(-c2csc3c2CCC(C)C3)n[nH]c1=S (stereo not given)	PostGolgi ctrl 42
CCn1c(SCC(=O)Nc2oc(-c3ccccc3)c(-c3ccccc3)c2C#N)nnc1-c1cc(OC)cc(OC)c1	none
O=C(CN1CCN(S(=O)(=O)c2ccc(Br)cc2)CC1)Nc1ccc(F)cc1F	none (no result: Cav3 T inh)
Cc1cc(C)n2nc(SCc3nnc(SCc4ccccc4Cl)s3)nc2n1	PostGolgi ctrl 36
COC(=O)C(CCCCN1C(=O)C2C3C=CC(C3)C2C1=O)N1C(=O)C2C3C=CC(C3)C2C1=O (stereo not given)	none
CCCCC1CCC(c2nc(-c3ccccn3)no2)CC1 (stereo not given)	PostGolgi ctrl 38.0
Cc1ccc2nc(NC(=O)C3CCN(S(=O)(=O)c4cccnc4)CC3)sc2c1	none
O=C(CSc1nc2ccccc2c(=O)n1Cc1ccco1)N1CCN(c2ccccc2)CC1	Cav3 T inh -4.9, PostGolgi ctrl 36
CNC(=S)N1N=C(c2ccc(C)cc2)CC1c1ccc(Cl)cc1 (stereo not given)	Cav3 T inh -6.2, PostGolgi ctrl 44
Cc1cc(N2CCCCCC2)nc(-c2ccccc2O)n1	PostGolgi ctrl 34 (no result: Cav3 T inh)
O=C(Cn1c(NCCO)nc2ccccc21)NCCc1ccccc1	PostGolgi ctrl 37.9
Cc1ccc2nc(NC(=O)C3CCN(S(=O)(=O)c4cccs4)CC3)sc2c1	PostGolgi ctrl 44, PostGolgi yeast 38
CCC1=C2CC[C@H]3C(=O)N(CC(=O)OC)C(=O)[C@H]3[C@H]2[C@@]2(C)C(=NCC(=O)OC)OC(=O)N2C1=O	none (no result: sEH act, PostGolgi ctrl, sEH inh, PostGolgi yeast)
Cc1ccc(C)c(Cn2c(CN(C)Cc3ccccc3)nc3c2c(=O)n(C)c(=O)n3C)c1	PostGolgi ctrl 45
CCO[C@H]1OC(C(=O)NC2CC2)=C[C@@H](c2csc3ccccc23)[C@@H]1CCCO	none (no result: sEH act, PostGolgi ctrl, sEH inh, PostGolgi yeast)
COc1ccc(NC(=O)c2cccs2)cc1O	none
Cc1ccc(CNc2ccc3c(c2)OCO3)c(C)c1	PostGolgi ctrl 39
O=c1c2[nH]c3ccccc3c2ncn1C1CCCCC1	PostGolgi yeast 34
CCOC(=O)C(C(=O)Nc1ccc(C)cc1)C1CCCCC1 (stereo not given)	PostGolgi ctrl 40.1
Cn1c(-c2c(N)n(C3CCCC3)c3nc4ccccc4nc23)nc2ccccc21	PostGolgi ctrl 100
CCOc1ccc2ncc(C(=O)c3ccc(OC)cc3)c(N3CCN(CC)CC3)c2c1	none (no result: sEH act, PostGolgi ctrl, sEH inh, PostGolgi yeast)
O=C(O)C1=C[C@@H](c2coc3ccccc3c2=O)C[C@@H](OCCCCO)O1	none (no result: sEH act, PostGolgi ctrl, sEH inh, PostGolgi yeast)
COC(=O)CSc1nc2cc3c(cc2cc1C)OCCO3	PostGolgi ctrl 36
N#CC1=C(N)OC(c2ccccc2)=C(C#N)C1c1ccc2c(c1)OCO2 (stereo not given)	PostGolgi ctrl 97.8, PostGolgi yeast 104.0
O=C(COc1ccc(Cl)cc1)Nc1ccccc1N1CCOCC1	none
CNC(=O)c1sccc1SCc1c(Cl)cccc1Cl	PostGolgi ctrl 46
Cc1ccc(S(=O)(=O)N2CN(Cc3ccco3)c3nc4ccccc4nc32)cc1C	PostGolgi ctrl 32
COC(=O)CSc1nnc2n(C3CCCCC3)c(=O)c3c4c(sc3n12)CCCC4	Cav3 T inh -3.86
COc1ccc(CNC(=O)c2ccc(N3CCC4(CC3)CC(c3ccc(Cl)cc3)=NO4)c(N)c2)cc1	none (no result: sEH act, PostGolgi ctrl, sEH inh, PostGolgi yeast)
COc1ccc(CN2CCN(c3ccccn3)CC2)c(OC)c1	none (no result: sEH act, sEH inh)
CCOc1cc(/C=N/NC(=O)CNc2cccc(C)c2)ccc1OC(=O)c1ccccc1	Cav3 T inh -3.9
O=S1(=O)Nc2c(ccc3cccnc23)-c2ccccc21	PostGolgi ctrl 72, PostGolgi yeast 85 (no result: sEH act, sEH inh)
O=C(O)CCCCCCCCCCCc1ccccc1	none (no result: sEH act, PostGolgi ctrl, sEH inh, PostGolgi yeast)
CC1CN(Cc2ccccc2Cl)CC(C)O1 (stereo not given)	none
Cc1cc(=O)[nH]c(N2CCc3ccccc3C2)n1	PostGolgi ctrl 46
Cc1ccc(N2C(=O)c3ccccc3C2Nc2ccccc2F)nc1 (stereo not given)	none
Cc1cc(C)c(C(=O)C2OC(=O)C(C)(C)C(=O)C2(C)C)c(C)c1 (stereo not given)	none (no result: Cav3 T inh)
CCOC(=O)c1ccc2c(c1)nc(COc1ccc(OC)cc1)n2CC	none
O=C(Nc1nnc(-c2ccccc2Cl)o1)c1nc2ccccc2s1	Cav3 T inh -4.5
CC1CCN(C2CCN(S(=O)(=O)c3ccc(F)cc3)CC2)CC1	PostGolgi ctrl 31
O=S(=O)(NCC(c1ccccc1)N1CCNCC1)c1ccc(Cl)cc1 (stereo not given)	none
Cc1ccc2c(c1)[nH]c1c(N3CCN(Cc4ccccc4)CC3)ncnc12	Cav3 T inh -4.9
Cn1c(=O)oc2cc(S(=O)(=O)NCCC(=O)N3CCc4ccccc43)ccc21	none (no result: sEH act, Cav3 T inh, sEH inh)
COC(=O)c1onc(-c2c(C)cc(C)cc2C)c1C(=O)OC	none
CCOc1ccccc1OCCOc1ccccc1OC(C)C	Cav3 T inh -5.4
O=C(NCCC(=O)N1CCNC1=O)OCc1ccccc1	none (no result: sEH act, sEH inh)
COc1cc(-c2nnc(COC(=O)c3c4c(nc5ccccc35)CCCC4)o2)cc(OC)c1OC	none
CCN1CCN(S(=O)(=O)c2cc(OC)ccc2OC)CC1	none
O=C(NCCCn1ccnc1)Nc1cccc(Cl)c1	PostGolgi ctrl 36
S=c1[nH]nc(C2CCCCC2)n1/N=C/C=C/c1ccccc1	PostGolgi ctrl 31 (no result: Cav3 T inh)
CC(C)=CCCC(C)NC(=O)NC1CCCCC1 (stereo not given)	sEH inh 90.7 (no result: PostGolgi ctrl, PostGolgi yeast)
O=C(Cc1ccccc1)Nc1nc2ccccc2[nH]1	none
O=c1oc2cc(Oc3c([N+](=O)[O-])cc(C(F)(F)F)cc3[N+](=O)[O-])ccc2c2c1CCCC2	PostGolgi ctrl 85.3, PostGolgi yeast 106.1
COc1ccc(CCNC(=O)N2CCOCC2)cc1	none (no result: PostGolgi ctrl, PostGolgi yeast)
C/C(=N\NS(=O)(=O)c1ccc(Cl)cc1)c1ccc(O)cc1	none
CCC(=O)Nc1c2c(nn1-c1ccccc1C)CSC2	none
Cc1cc2ccccc2c(=O)n1CC(=O)NCC(=O)N1CCN(c2ccccc2F)CC1	Cav3 T inh -3.78
CC(C)(O)[C@@H]1[C@@H]2C[C@@]3(CC[C@]4(C)C(CCC5[C@@]6(C)CC[C@H](O)C(C)(C)C6CC[C@]54C)[C@@H]13)C(=O)O2 (stereo not given in full)	none (no result: sEH act, PostGolgi ctrl, sEH inh, PostGolgi yeast)
COc1ccc(OC)c(S(=O)(=O)N2CCN(c3c(C)cccc3C)CC2)c1	Cav3 T inh -7.31
CC(=O)Nc1nnc(SCc2ccc(F)cc2)s1	none
C=CCc1ccc(OCC(O)COc2ccc(CC=C)cc2OC)c(OC)c1	Cav3 T inh -8.86
